Activity calls are given as the source filed them. A call without a number means that no potency is given here. Calls come from the whole dose curve; as a rule, active = well fitted activation curve with a large enough effect; inconclusive = small, poorly fitted or top-dose-only effect; inactive = no such curve, though single readings can be large or run the other way.
Assay: Confirmatory qHTS for Identification of Small Molecule Activators of Huntingtin-Antisense Promoter Activity
Details: HEK293 HTT-AS promoter firefly luciferase reporter, 24 h; series mostly up to 57.5 µM
In short: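 2,500 luciferase reporter HEK293 cells/well; 24 h culture; cpds up to 57.5 uM final, PTC124 50 uM ctrl; 24 h, 37C; Dual-Glo FLuc reagent, 10 min RT; lum. Norm.: vehicle 0%, zero RLU -100%.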
Potency is the fitted concentration of half-maximal effect.

| Structure (SMILES) | Potency |
| --- | --- |
| O=C(Cn1cc(S(=O)(=O)Cc2ccccc2F)c2ccccc21)Nc1ccc(F)c(Cl)c1 | inactive |
| CC(C)C(=O)N1c2ncnn2C2(CCCCC2)[C@@H]2CCCC[C@@H]21 | inactive |
| Cc1ccc(-c2nnc(Nc3ccc(F)cc3)c3ccccc23)cc1S(=O)(=O)NC(C)C | inactive |
| Cc1cccc(N2CCN(C(=O)C3CCCN(S(=O)(=O)c4ccc5c(c4)oc(=O)n5C)C3)CC2)c1C (stereo not drawn) | inactive |
| CCCC(=O)c1ccc(OC(=O)c2c(-c3ccccc3Cl)noc2C)cc1 | inactive |
| CC(=O)c1cccc(NS(=O)(=O)c2cccc(S(=O)(=O)c3ccc(Br)cc3)c2)c1 | inactive |
| CCc1ccc(NC(=O)c2ccc(F)c(S(=O)(=O)N3CCC4(CC3)OCCO4)c2)cc1 | inactive |
| O=C(Nc1ccc(Br)cc1)c1ccc(F)c(S(=O)(=O)NC2CCCCCC2)c1 | inactive |
| Cc1cc(N2CCCCC2)nc2ccc(NC(=O)/C=C/c3ccc(OC(C)C)cc3)cc12 | inactive |
| Cc1cccc(N2CCN(C(=O)C3CCN(S(=O)(=O)c4c(C)noc4C)CC3)CC2)c1C | inactive |
| CCCCN(CC)C(=O)C1CCC(CNS(=O)(=O)c2cccc3nsnc23)CC1 (stereo not drawn) | inactive |
| O=C(Nc1cccc(C(F)(F)F)c1)C1CCCN1S(=O)(=O)c1cccc2nsnc12 (stereo not drawn) | inactive |
| CCOC(=O)C1=C(CN(C)Cc2ccccc2)NC(=O)NC1c1ccc(OC)cc1 (stereo not drawn) | inactive |
| Cc1cccc(N2CCN(S(=O)(=O)c3cc(C(=O)Nc4ccc(Oc5ccccc5)cc4)ccc3F)CC2C)c1 (stereo not drawn) | inactive |
| CC(C)c1ccc(NC(=O)c2cnc3sc(N4CCCC4)nn3c2=O)cc1 | inactive |
| O=C(NCc1ccccc1)c1ccc(CSc2nc3cccnc3n2Cc2ccccc2)cc1 | inactive |
| Cn1c(=O)n(C)c2cc(NS(=O)(=O)c3ccc(F)cc3)ccc21 | inactive |
| COc1ccc(CN2CCc3c(c(=O)n4ncc(C(=O)N5CCN(c6ccccc6OC)CC5)c4n3C)C2)cc1 | inactive |
| Cc1ccc(SCc2nc(-c3ccc(C(=O)NCc4ccccc4Cl)cc3)oc2C)cc1 | inactive |

| Structure (SMILES) | Potency |
| --- | --- |
| CCCOc1ccc(C2c3c(-c4ccccc4O)n[nH]c3C(=O)N2CCCOCC)cc1OCC (stereo not drawn) | inactive |
| Cc1ccc2onc(CC(=O)Nc3cccc(C(F)(F)F)c3)c2c1 | inactive |
| Cc1cc(C)cc(NC(=O)Nc2cccs2)c1 | 3.38 µM (active) |
| O=C(NCc1ccc(F)cc1)C1CCN(C(=O)c2ccc(-n3ccc4ccccc43)s2)CC1 | inactive |
| Cc1c(NS(C)(=O)=O)cccc1-c1nc2ccccc2s1 | inactive |
| CCc1ccccc1-n1c(SCC(=O)Nc2ccc(C)cc2)nc2n[nH]c(C)c2c1=N | inactive |
| Cc1cc(NC(=O)c2cc(-c3ccc(F)cc3)on2)nn1Cc1ccc(Cl)cc1 | inactive |
| CCC(=O)N1CCCc2cc(S(=O)(=O)N3CCC(C(=O)Nc4ccc(F)c(F)c4)CC3)ccc21 | inactive |
| COc1ccc(CCNC(=O)c2c(C)nn(-c3ccc(F)cc3)c2-n2cccc2)cc1OC | inactive |
| COc1ccc(C(C)n2c(C)c3c(C)nnc(C)c3c2C)cc1 (stereo not drawn) | inactive |
| Cc1ccc(Cn2c(SCc3ccc(C(=O)NC4CCCC4)cc3)nc3ccncc32)cc1 | inactive |
| Cn1c(COc2ccccc2C(C)(C)C)nc2ccccc21 | inactive |
| COc1ccc2sc(N(Cc3cccnc3)C(=O)c3cccs3)nc2c1 | inactive |
| CCS(=O)(=O)c1ncc(Cl)c(C(=O)N(Cc2ccccc2)c2ccc(OC)cc2)n1 | inactive |
| CCOc1ccc(C2=C(C(=O)CC)Sc3nncn3N2C(=O)CC)cc1 | inactive |
| CCc1cccc(-n2nnc(S(=O)(=O)c3ccc(OC)cc3)c2C)c1 | inactive |
| CC(=O)N1CCCc2cc(S(=O)(=O)N3CCCC(C(=O)N4CCN(c5ccccc5)CC4)C3)ccc21 (stereo not drawn) | inactive |
| COc1ccc(NC(=O)CN2CCCN(S(=O)(=O)c3ccc(Br)cc3)CC2)c(OC)c1 | inactive |
| COc1ccc(N2CCN(C(=O)c3cc4c(-c5ccccc5F)nn(C)c4s3)CC2)cc1 | inactive |
